# According to PubChem BioAssay AID1345082 (National Center for Advancing Translational Sciences (NCATS), 2018):
# About 4,000 (4.3%) of roughly 94,000 compounds were called active. Inconclusive results (about 29%) are left out. The entries come from a sample that favours actives as a whole. A number with no mark means an inactive call. The call rests on the fitted dose curve; in most records, active means well fitted inhibition curve with a large enough effect; inconclusive means small, poorly fitted or top-dose-only effect; inactive means no such curve, though single readings can be large or run the other way.
# Assay: Cytotoxic Profiling in NIH 3T3 Cell Line of Diverse Libraries Using Quantitative High-Throughput Screening; further: nearly all actives have a fitted effect of over 55% in size
# Conditions: NIH 3T3 viability, CellTiter-Glo ATP luminescence, 48-72 h; series mostly up to 96.7 µM; activity change, negative = cytotoxicity: at the top concentration
# Source text: Cell-based phenotypic screening is a commonly used approach to discover biological pathways, novel drug targets, chemical probes and high-quality hit-to-lead molecules. Many hits identified from high-throughput screening campaign are ruled out through a series of follow-up potency, selectivity/specificity, and cytotoxicity assays. Prioritization of molecules with little or no cytotoxicity for a more in-depth downstream evaluation influence the future direction of projects, so cytotoxicity profiling of the screening libraries at early stage is essential for increasing the likelihood of candidate success. In this study, we analyzed results from a cell-based cytotoxicity screening campaign, comprising nearly 10,000 compounds in NCATS annotated libraries, and over 100,000 compounds in a diversity library, evaluated in four normal cell lines (HEK 293, NIH 3T3, CRL-7250 and HaCat) and a cancer cell line (KB 3-1, a HeLa subline) with overall screening outcomes, hit rates, pan-activity and selectivity. For the annotated library, we also examined the primary targets and mechanistic pathways regularly associated with cell death. To our knowledge, this is the first study to use high-throughput screening to profile large libraries for cytotoxicity assessment in both normal and cancer cell lines. In summary, the results generated here constitutes a valuable resource for the scientific community and provides insight on identifying cytotoxic compounds with particular mechanisms of action, and prioritizing compounds with suitable cytotoxicity profile for further evaluation.
# NIH 3T3 cells were seeded into white 1536-well plates using a Multidrop Combi peristaltic dispenser (ThermoFisher, Waltham, MA) at a density of 400 cells/well in 5 uL of medium respectively. A pintool (Kalypsys) was used to transfer 23 nL of compound solution to the 1536-well assay plates. After 48 or 72 hr incubation at 37 degree Celsius, 5% CO2 and 95% humidity, 2.5 uL of CellTiter-Glo (Promega) was dispensed into each well using a dispenser (Aspect Automation, St. Paul, MN) with solenoid valves (Lee Valves, Westbrook CT). Plates were left at room temperature for 10 min before imaging the ATP-coupled luminescence using a ViewLux microplate imager (PerkinElmer, Waltham, MA).
# On the % scale 0 is the no-effect control and ±100 the full control effect; potency means the concentration at half of the fitted maximal effect.
Structure (SMILES),"activity change, negative = cytotoxicity",Potency,outcome
COc1ccc(-n2nc(-c3ccccc3)n(CC(=O)N(C)CC(C)C)c2=O)cc1,–,79.4 µM (active),–
CC(=O)N1CCC(NC[C@@H]2C=C(C)[C@H](Cc3nc4ccccc4n3C)C[C@H]2C(C)C)CC1,-14.2%,–,–
COc1cc(C)c(CN2CCN3C(=O)CNC(=O)C3C2)cc1C(C)C (stereo not drawn),-22%,–,–
CS(=O)(=O)N1Cc2ccccc2CC2(CCN(Cc3ccncc3)C2)C1 (stereo not drawn),-28.9%,–,–
O=C(c1cn2cc(Cl)ccc2n1)N1CCc2nc(-c3ccccc3)[nH]c2C1,-40.3%,–,–
CNC(=O)[C@@H]1CN(C(=O)c2n[nH]c3ccccc23)C[C@H]1COC,-30.5%,–,–
O=C(NC1CCc2nn(CC3CC3)c(=O)n2CC1)c1ccc(Cn2ccnc2)o1 (stereo not drawn),-16.1%,–,–
CC(C)Cc1ccc(CN2CCC3(CC2)Cc2ccccc2CNC3=O)cc1,–,25.1 µM (active),–
O=C(C1CCOC1)N1CCC(N(Cc2ccccc2)C2CCOCC2)CC1 (stereo not drawn),-1.09%,–,–
Cc1ccc(C(=O)NC2CCN(c3ccc4nnc(C)n4n3)C2)cc1 (stereo not drawn),-24.8% [at 138 µM],–,–
O=C(Nc1cccc(F)c1)c1cc2n(n1)CC(c1ccc(Cl)cc1)OC2 (stereo not drawn),-29.5%,–,–
COc1ccc(CCC(=O)N2CCCC3(CC2)CN(C)C(=O)O3)cc1OC (stereo not drawn),-0.528%,–,–
O=C(NC1CCCc2c1[nH]c1ccc(F)cc21)c1ccccn1 (stereo not drawn),-11.4%,–,–
CCCN1CCCC2(CCN(C(=O)C(=O)c3cccn3C)C2)C1=O (stereo not drawn),0.429%,–,–
COc1ccc(NC(=O)Cn2ccn3nc(-c4ccc(F)cc4)c(CO)c3c2=O)cc1OC,-10%,–,–
CCOc1ccc(NC(=O)C2CN(S(C)(=O)=O)CC23CCCCC3)cc1 (stereo not drawn),-6.07%,–,–
Cc1nc2cnccn2c1C(=O)NC1CCCC1,-26.7% [at 138 µM],–,–
CCCCOC(=O)c1ccc(NC(=O)c2c(OC)cc(=O)n3c2CCCC3)cc1,-8.34%,–,–
Cc1noc(C2CC3(CCN(C(=O)c4cccnc4C)CC3)CN2C)n1 (stereo not drawn),1.03%,–,–
COc1ccc(CNC(=O)c2noc(-c3ccc(F)cc3)n2)cc1,-16.3%,–,–
CCOCCN1C(=O)COC[C@@H]1[C@H](O)c1ccc(NC(=O)c2cnccn2)cc1,–,–,inactive
CC1(C(=O)NCc2ccc3c(c2)OCO3)CCc2cnc(NCc3ccccc3)nc21 (stereo not drawn),–,3.16 µM (active),–
Cc1noc2c(N3CC[S+](=O)([O-])CC3)cc(-c3ccc(Cl)cc3)nc12,–,10 µM (active),–
O=c1[nH]c(C2CCCN([S+](=O)([O-])c3cccc(C(F)(F)F)c3)C2)nn1-c1ccc(F)cc1 (stereo not drawn),-13.8%,–,–

Structure (SMILES),"activity change, negative = cytotoxicity",Potency,outcome
CCn1nc(C)c(-c2cc(C(=O)N3CCCCCCNC(=O)[C@@H]4CCCC[C@@H]43)no2)c1C,-26.8%,–,–
COc1ncccc1-c1cc(-c2cn[nH]c2)c2cncn2c1,–,70.8 µM (active),–
CN(CCc1ccccn1)[C@H]1[C@@H]2OC[C@@H](O2)[C@@H](NC(=O)Nc2ccc(F)cc2)[C@@H]1O,-19.5% [at 174 µM],–,–
CC(C)CNC(=O)N1CCCC(c2nc(C(C)C)no2)CCNC(=O)CC1 (stereo not drawn),–,inactive,–
COc1cccc(-c2cc(C(=O)N3CCN(C(C)=O)CC3)c3cnn(C)c3n2)c1,-17.5%,–,–
O=C(c1ccc(C(F)(F)F)cc1)N1CCCC2(CC(c3ccccn3)=NO2)C1 (stereo not drawn),-7.84%,–,–
Cc1nc(C(=O)N2CC[C@H](N3CCN(C)CC3)[C@H](CCCO)C2)cs1,–,–,inactive
O=C(N[C@H]1CCOC[C@H]1C1CCOCC1)c1scc2c1OCCO2,-0.0014%,–,–
Cc1noc(C)c1CC(=O)N1CCC(c2n[nH]c(=O)n2Cc2ccc(F)cc2)CC1,-5.74%,–,–
CN(C)C(=O)N1CCCC1C(=O)N1CCC(c2nc3ccncc3[nH]2)C1 (stereo not drawn),-7.11% [at 138 µM],–,–
COc1ccc(S(=O)(=O)N2C[C@@H](Oc3ccccc3)C[C@@H]2C(=O)N2CCOCC2)cc1,-2.54%,–,–
Cc1cccc(-c2nc3ccc(C(=O)N4CCCCC4)cc3o2)n1,–,10 µM (active),–
Cc1cccc(CN2CCc3ncc(C(=O)NCc4ccccc4)n3CC2)n1,–,89.1 µM (active),–
CC(C)CCN1CCC2(C1)C(=NC1CCCCC1)NC(=O)N2c1cc(F)cc(F)c1 (stereo not drawn),–,35.5 µM (active),–
Cc1ccc(CN2CCC(C3CCN(S(C)(=O)=O)CC3)C2)nc1 (stereo not drawn),-8.33%,–,–
O=C1Nc2ccccc2CC12CCN2Cc1cncs1 (stereo not drawn),-7.66% [at 138 µM],–,–
O=C(C1CCC1)N1CCC(C(=O)N2CCCC2c2ccco2)CC1 (stereo not drawn),1.21%,–,–
Cc1cc(=O)n(CC(=O)N2C[C@H](CO)C[C@H](CN(C)C)C2)nc1C,1.11%,–,–
O=C(NCc1cccnc1)c1nc(-c2ccc(Cl)nc2)c2cnccn12,-19.1%,–,–
O=C1CO[C@H]2CN(C3CCC3)C[C@H]2N1Cc1ccc(OC(F)(F)F)cc1,–,89.1 µM (active),–
CC(C)(C)OCC1CN(Cc2cccs2)C(=O)c2cccnc2O1 (stereo not drawn),-23.4%,–,–
CN1CCNc2nc(CNc3cccc(F)c3)n(Cc3ccccc3)c2C1=O,-38.3% [at 138 µM],–,–
O=C(Cc1ccccc1)Nc1ccc([C@@H](O)[C@H]2COCC(=O)N2)cc1,2.9% [at 138 µM],–,–
CNC(=O)c1cccc(-c2cnc3[nH]cc(CC(=O)NCc4cccc(F)c4)c3c2)c1,–,89.1 µM (active),–
